Source: PubChem BioAssay (NCI)
This is part of a sample that, as a whole, favours compounds with a hit. Of some 83,000 tested, about 20% had one in any assay.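 96-well plates, one dose, 48 hours. Percent growth reported; active if below 10.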 Values without a mark were called inactive. Active and inactive are the calls of the source.

What was measured:
Assay in all cases: NCI-60 one-dose screen, 48 h (100 = growth as untreated, 0 = no growth, -100 = all killed)
Conditions in all cases: 10 µM unless noted
NCI-H226 lung = tested on: NCI-H226 lung
NCI-H322M lung = tested on: NCI-H322M lung
HOP-62 NSCLC = tested on: HOP-62 NSCLC
NCI-H460 lung = tested on: NCI-H460 lung
NCI-H522 lung = tested on: NCI-H522 lung
786-0 renal = tested on: 786-0 renal
COLO 205 colon = tested on: COLO 205 colon
DU-145 prostate = tested on: DU-145 prostate
K-562 leukemia = tested on: K-562 leukemia
MALME-3M melanoma = tested on: MALME-3M melanoma
MDA-MB-231 breast = tested on: MDA-MB-231 breast
RXF 393 renal = tested on: RXF 393 renal
SF-268 CNS = tested on: SF-268 CNS
SF-295 CNS = tested on: SF-295 CNS
SF-539 CNS = tested on: SF-539 CNS
UACC-257 melanoma = tested on: UACC-257 melanoma
M14 melanoma = tested on: M14 melanoma
HCT-15 colon = tested on: HCT-15 colon
A549/ATCC NSCLC = tested on: A549/ATCC NSCLC

Structure (SMILES)	growth (NCI-H226 lung)	growth (NCI-H322M lung) [%]	growth (HOP-62 NSCLC) [%]	growth (NCI-H460 lung)	growth (NCI-H522 lung)	growth (786-0 renal) [%]	growth (COLO 205 colon)	growth (DU-145 prostate)	growth (K-562 leukemia) [%]	growth (MALME-3M melanoma)	growth (MDA-MB-231 breast) [%]	growth (RXF 393 renal)	growth (SF-268 CNS) [%]	growth (SF-295 CNS)	growth (SF-539 CNS)	growth (UACC-257 melanoma)	growth (M14 melanoma)	growth (HCT-15 colon) [%]	growth (A549/ATCC NSCLC) [%]
C[N+]1(CCc2ccccc2)CCC(CCC2CC[N+](C)(CCc3ccccc3)CC2)CC1 (stereo unspecified)	92.1%	120	66.9	103%	98.8%	110	104%	117%	129	118%	101	105%	102	97.1%	106%	110%	103%	104	–
c1coc([C@@H]2C[C@@H]3Cc4ccc5ccccc5c4N2O3)c1	107%	106	88.6	117%	86.8%	103	130%	120%	102	97.7%	108	94.2%	111	101%	99.6%	99.2%	108%	99.5	94.9
CC[N+](CC)(CCOCCOCC[N+](CC)(CC)Cc1ccc([N+](=O)[O-])cc1)Cc1ccc([N+](=O)[O-])cc1	91.7%	117	76.4	96.8%	93.4%	109	106%	119%	98	105%	91.3	110%	98.6	103%	105%	90.9%	101%	105	–
COc1ccc(CCN2CCCN3C2=Nc2ccccc2S3(=O)=O)cc1	61.7%	59.6	52.5	13.4%	17.3%	–	1.13% (active)	23%	15.6	68.8%	49.1	-0.424% (active)	63.1	14%	-28.2% (active)	75.7%	31.1%	25.4	31.7
CC1(C)OC(=O)C(=Cc2ccccc2Br)C(=O)O1	96.9%	101	106	102%	88.8%	103	109%	116%	87.4	–	109	–	104	99.7%	91.9%	95.3%	88%	88.6	103
Cc1[nH]n(C(N)=S)c(=O)c1N=Nc1ccc(F)c(Cl)c1	87%	–	92.1	–	94.6%	95.6	–	100%	95.3	110%	89.1	131%	92.2	103%	108%	124%	100%	104	106
Clc1cc(Cl)c(OCC#CI)cc1Cl	43.1%	–	108	100%	18%	98.9	5.9% (active)	86.8%	69.5	0.95% (active)	83.2	-11.9% (active)	98.6	101%	33.2%	-3.08% (active)	–	42.1	101
c1cncc(CNc2ccccc2-c2nnc(Nc3ccc4c(c3)OCO4)o2)c1	-14% (active)	46.6	27.2	9.93% (active)	3.02% (active)	37	-39.8% (active)	1.3% (active)	–	32.1%	16.3	-2.33% (active)	33.5	5.25% (active)	0.107% (active)	56.2%	9.13% (active)	10.2	20
